In all, about 5,500 compounds went through this assay and about 2,000 (36%) were called active. About 18% were inconclusive and are not listed. Cut-off read from the data, not from the text of the source: active = normalized growth mostly below about 0.91 (no sharp cut-off); inconclusive = no clear call, values can overlap the other calls; inactive = mostly above about 0.92. The list shows a part of the results.
Test: chemical genetic growth profiling, strain panel (AID 1159580);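 note: tested at 20 µM; growth read once vehicle control cultures reached saturation at 30 °C; 1 = growth at the plate median or of vehicle wells; lower values mean less growth of the strain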
Details: S. cerevisiae deletion strains, growth OD

Measured: normalized growth

O=C(O)c1cccc2cccc(C(=O)O)c12
active: locus YAR019C, strain CDC15, hits give low values 0.085 | locus YBL105C, strain PKC1, hits give low values 0.0837 | locus YBR135W, strain CKS1, hits give low values 0.0904 | locus YBR136W, strain MEC1, hits give low values 0.0904 | locus YBR160W, strain CDC28, hits give low values 0.086 | locus YDL017W, strain CDC7, hits give low values 0.0824 | locus YDL028C, strain MPS1, hits give low values 0.0878 | locus YDL108W, strain KIN28, hits give low values 0.0876 | locus YDL214C, strain PRR2, hits give low values 0.0872 | locus YDR052C, strain DBF4, hits give low values 0.0886 | locus YDR054C, strain cdc34, hits give low values 0.0879 | locus YDR477W, strain SNF1, hits give low values 0.0946 | locus YER123W, strain YCK3, hits give low values 0.0991 | locus YER133W, strain GLC7, hits give low values 0.0939 | locus YFL009W, strain cdc4, hits give low values 0.0889 | locus YFL029C, strain CAK1, hits give low values 0.0833 | locus YFR003C, strain YPI1, hits give low values 0.0828 | locus YFR019W, strain FAB1, hits give low values 0.0952 | locus YGR040W, strain KSS1, hits give low values 0.11 | locus YGR052W, strain FMP48, hits give low values 0.113 | locus YGR092W, strain DBF2, hits give low values 0.107 | locus YHR030C, strain SLT2, hits give low values 0.123 | locus YHR079C, strain IRE1, hits give low values 0.109 | locus YHR082C, strain KSP1, hits give low values 0.135 | locus YHR205W, strain SCH9, hits give low values 0.0046 | locus YIL147C, strain SLN1, hits give low values 0.0851 | locus YJL095W, strain BCK1, hits give low values 0.118 | locus YJL128C, strain PBS2, hits give low values 0.0989 | locus YJL157C, strain FAR1, hits give low values 0.0897 | locus YJR016C, strain ILV3, hits give low values 0.0848 | locus YJR066W, strain TOR1 (second series), hits give low values 0.101 | locus YJR066W, strain TOR1, hits give low values 0.145 | locus YKL048C, strain ELM1, hits give low values 0.12 | locus YKL067W, strain YNK1, hits give low values 0.0918 | locus YKL101W, strain HSL1, hits give low values 0.114 | locus YKL193C, strain SDS22, hits give low values 0.0868 | locus YKL203C, strain TOR2, hits give low values 0.108 | locus YLR113W, strain HOG1, hits give low values 0.184 | locus YLR133W, strain CKI1, hits give low values 0.0857 | locus YLR403W, strain SFP1, hits give low values 0.00123 | locus YML070W, strain DAK1, hits give low values 0.117 | locus YMR001C, strain CDC5, hits give low values 0.0843 | locus YMR205C, strain PFK2 (second series), hits give low values 0.0905 | locus YMR277W, strain FCP1, hits give low values 0.0893 | locus YNL006W, strain LST8, hits give low values 0.077 | locus YNL020C, strain ARK1, hits give low values 0.0896 | locus YNL161W, strain CBK1, hits give low values 0.0944 | locus YNL183C, strain NPR1, hits give low values 0.112 | locus YNL207W, strain RIO2, hits give low values 0.0871 | locus YNL222W, strain SSU72, hits give low values 0.089 | locus YNL307C, strain MCK1 (second series), hits give low values 0.103 | locus YOL078W, strain AVO1, hits give low values 0.0865 | locus YOL136C, strain PFK27, hits give low values 0.0961 | locus YOR061W, strain CKA2, hits give low values 0.0989 | locus YOR119C, strain RIO1, hits give low values 0.104 | locus YOR231W, strain MKK1, hits give low values 0.115 | locus YOR329C, strain SCD5, hits give low values 0.082 | locus YPL031C, strain PHO85, hits give low values 0.102 | locus YPL153C, strain RAD53, hits give low values 0.101 | locus YPL204W, strain HRR25, hits give low values 0.0938 | locus YPL209C, strain IPL1, hits give low values 0.0815 | locus YPL256C, strain CLN2, hits give low values 0.162 | locus YPR025C, strain CCL1, hits give low values 0.0896 | locus YPR106W, strain ISR1, hits give low values 0.281 | strain NNK1, hits give low values 0.0867 | strain TSCII, hits give low values 0.0877

— PubChem BioAssay AID1159580 (chemical genetic matrix, 2015)
